According to PubChem BioAssay AID1845224 (National Center for Advancing Translational Sciences (NCATS), 2023):
Records with an inconclusive call do not appear. Calls of active or inactive are those of the source. The call rests on the fitted dose curve; in most records, active means well fitted curve in the direction sought with a large enough effect; inconclusive means small, poorly fitted or top-dose-only effect, or another doubt; inactive means no such curve, though single readings can be large or run the other way.

test system: NanoLuc luciferase (engineered Oplophorus gracilirostris luciferase); test: Confirmatory Nanoluciferase (NLuc) qHTS assay for identification of artifact compounds.; further: % of control where 0% means no effect; conditions: secreted NLuc in S16 cell medium, luminescence, 5 min; series mostly up to 39 µM; activity change, negative = inhibition: at the top concentration
Outline: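 Conditioned medium from NLuc-expressing S16 cells (diluted 1:55) was incubated with compounds for 15 min at room temperature. Nano-Glo substrate (1:100) was then added, and luminescence was read after 5 min.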

Activity change, negative = inhibition, inactive:
Cc1nc2nc(CNC(=O)OC(C)(C)C)nn2c(C)c1CCC(=O)NCc1ccccc1Cl 4.97%
CCOC(=O)c1c(S(=O)(=O)NCC(=O)Nc2ccc(F)cc2C)c(C)n(C)c1C -2.68%
C[C@]12C[C@H](O)[C@H]3[C@@H](CCC4=CC(=O)CC[C@@]43C)[C@@H]1CC[C@@H]2C(=O)CO 0.994%
CCCS(=O)(=O)N1CC(=O)N(c2cc(C)cc(C)c2)C(C)(C(=O)NC2CCCCCC2)C1 (stereo unspecified) -15.1%
CO[C@H]1C[C@H](O[C@H]2[C@H](C)[C@@H](O[C@@H]3O[C@H](C)C[C@H](N(C)C)[C@H]3O)[C@@H](C)C[C@]3(CO3)C(=O)[C@H](C)[C@@H](O)[C@@H](C)[C@@H](C)OC(=O)[C@@H]2C)O[C@@H](C)[C@@H]1O 10.5% [at 19.8 µM]
O=c1oc2ccc(F)cc2cc1-c1nc(-c2cccs2)no1 -6.64%
CC(=O)S[C@H]1CC2=CC(=O)CC[C@@]2(C)[C@H]2CC[C@@]3(C)[C@H](CC[C@]34CCC(=O)O4)[C@@H]12 -2.1% [at 19.8 µM]
CC1CCN(c2ccc(-c3cccc(NS(=O)(=O)c4ccc(F)cc4F)c3)nn2)CC1 -3.08%
CC(C)(O)C1CC[C@@]2(C)C3CCC4[C@@]5(C)CCCC(C)(C)C5C(O)C[C@]4(C)[C@]3(C)CC[C@@H]12 (stereo partly specified) 0.282%
CCOc1ccccc1C(=O)Nc1cccc2ccc(C)nc12 -12.5%
Cc1ccc(NC(=O)c2ncn(-c3ccccc3)n2)c(Cl)c1 -6.83%
Cc1ccc(NC(=O)Nc2nnc(SCC(=O)N3CCCCC3)s2)cc1 -6.83%
CCOC(=O)N1CCN(S(=O)(=O)N2CCCC(C(=O)NCc3cccc(OC)c3)C2)CC1 (stereo unspecified) -6.38%
Cc1ccc(CSc2ncccc2C(=O)O)cc1 -19.5%
O=C(O)c1cc(F)c(S(=O)(=O)N2CCN(S(=O)(=O)c3ccc4c(c3)OCCO4)CC2)cc1F -15.6%
COc1ccc(OCc2nnc(-c3ccccc3)o2)cc1 -6.57%
Cc1ccc(-c2nnc(Nc3cccc(Br)c3)c3ccccc23)cc1S(=O)(=O)N1CCCCC1 -0.839%
CCCn1c(C)nc2c(N3CCCN(Cc4ccccc4)CC3)nc(C)nc21 -1.03%
COc1ccc(C(=O)Nc2ccc(-c3nc4ncccc4o3)cc2)cc1 -15.3%
CCc1ccc2oc(C(=O)Nc3cc(Cl)ccc3OC)cc(=O)c2c1 6.27%
CCc1cccc(C)c1NC(=O)Cn1c(=O)n(-c2ccc(C)cc2)c(=O)c2c1cnn2C -0.148%
COc1cccc(N2CCN(c3c4c(nc5nncn35)CCC4)CC2)c1 -13.7%
O=C(Nc1noc2ccccc12)c1c(F)cccc1F -3.71%
O=C(O)c1sc2c(c1-c1nc3ccccc3s1)CCNC2 0.752%
COc1ccc(-n2nc(C(=O)Nc3cccc(C)n3)c3c4ccccc4n(C)c3c2=O)cc1 5.29%
COc1ccccc1N1CCN(S(=O)(=O)c2c(C)nc3sc(C)c(C)n3c2=O)CC1 -6.1%
CCCN(C(=O)Cc1c(C(=O)O)[nH]c2ccc(Cl)cc12)c1ccc(OCC)cc1 -2.15%
Cc1ccc(-c2nc(=Nc3ccccc3)sn2-c2ccccc2)cc1 -8.48%
COc1ccc(NC(=O)CSc2c3c(nc4ccccc24)CCC3)cc1Cl -4.79%
Nc1cccc(-c2ccc(NC(=O)c3cccs3)cn2)c1 -1.41%
O=C(NCCC1=CCCCC1)c1ccc2c(c1)N(Cc1cccc(Cl)c1)C(=O)c1ccccc1S2=O (stereo unspecified) -2.54%
